The values that follow come from PubChem BioAssay (NCI).

This is part of a sample that, as a whole, favours compounds with a hit. Of some 83,000 tested, about 20% had one in any assay.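 Activity criterion: percent growth below 10, measured after cells in 96-well plates were exposed to a single compound concentration for 48 hours.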 Values without a mark were called inactive. The source made the active and inactive calls.

Common to all, as to experiment: NCI-60 one-dose screen, 48 h (100 = growth as untreated, 0 = no growth, -100 = all killed)
One experiment has as its system NCI-H226 lung. The note with it: 10 µM.
A further experiment has as its system NCI-H322M lung. As to conditions: 10 µM unless noted.
In the next experiment the test system is HOP-62 NSCLC. The note with it: 10 µM unless noted.
The test system of the next experiment is NCI-H460 lung. The note with it: 10 µM unless noted.
For a further experiment, the system named is NCI-H522 lung. The note with it: 10 µM.
The next experiment concerns A549/ATCC NSCLC. As to conditions: 10 µM unless noted.
The subject of another experiment is 786-0 renal. The note with it: 10 µM unless noted.
The subject of another experiment is COLO 205 colon. The note with it: 10 µM unless noted.
The next experiment has as its system HOP-92 NSCLC. The note with it: 10 µM unless noted.

Consider `CC(C)NCC(O)COc1ccc(CCOCC2CC2)cc1` (centres undefined), for which the growth in the experiment on NCI-H226 lung is 90.7%; in the experiment with NCI-H322M lung it was 106%; in the experiment with HOP-62 NSCLC, 104%; with NCI-H460 lung, 108%; in the experiment with NCI-H522 lung it was 118%; in the experiment with A549/ATCC NSCLC, 99.5%. For the same compound, the figures for the growth with 786-0 renal and in the experiment with COLO 205 colon were 100% and 116%, respectively.
As for `CN1CCc2c(Sc3ccc(C(=O)NO)cc3)c3ccccc3n2C1`, the growth in the experiment on NCI-H226 lung is 62.1%; in the experiment on NCI-H322M lung, 67.8%; in the experiment on HOP-62 NSCLC, 66.8%; with NCI-H460 lung, 40.3%; with HOP-92 NSCLC it was 52.6%; in the experiment on A549/ATCC NSCLC it was 52.1%. In addition, in the experiment on 786-0 renal, the growth was 75.3%.
Take `COc1c(Cl)ccc2c(-c3nc4cc(Cl)c(F)cc4s3)cc(=O)oc12`: the growth with NCI-H226 lung is 94.8%; with NCI-H322M lung it was 106%; with HOP-62 NSCLC it was 86.6%; in the experiment with NCI-H460 lung it was 99.2%; with NCI-H522 lung it was -78.2% (active); with A549/ATCC NSCLC, 78%. Further, the growth in the experiment with 786-0 renal was -43.3% (active); in the experiment with COLO 205 colon, 124%.
`COc1ccc(-c2nc3sccn3c2/C=C/C(=O)c2cc(OC)c(OC)c(OC)c2)cc1OC`: the growth with NCI-H226 lung is 64.9%; in the experiment on NCI-H322M lung, 57.9%; with HOP-62 NSCLC, 36.9%; in the experiment on HOP-92 NSCLC it was 0.346% (active); in the experiment on NCI-H522 lung it was 15.3%; in the experiment with A549/ATCC NSCLC it was 54.4%. Moreover, the growth in the experiment on 786-0 renal is 27.7%; in the experiment on COLO 205 colon, 29.6%.
Turning to `O=S(=O)(OCCO)c1ccccc1`, the growth is 98.1% in the experiment with NCI-H226 lung; 103% with NCI-H322M lung; 126% in the experiment with HOP-62 NSCLC; 113% in the experiment on NCI-H460 lung; 101% with HOP-92 NSCLC; 95.5% in the experiment on NCI-H522 lung. Further, the growth in the experiment on A549/ATCC NSCLC was 97.2%; in the experiment with 786-0 renal it was 108%; with COLO 205 colon it was 118%.
In the case of `NC1=NC(c2ccccc2OS(=O)(=O)c2ccc(Br)cc2)n2c(nc3ccccc32)N1` (centres undefined), the growth with NCI-H226 lung is 102%; in the experiment on NCI-H322M lung, 101%; with HOP-62 NSCLC, 75.2%; in the experiment with NCI-H460 lung, 97.6%; with HOP-92 NSCLC, -1.3% (active); in the experiment with NCI-H522 lung, 82%. In addition, the growth is 95.9% with A549/ATCC NSCLC and 91.8% with COLO 205 colon.
`NC(=O)c1cc(I)ccc1NC(=O)COc1ccc(Cl)cc1Cl`: the growth was 103% with NCI-H226 lung; 98.5% in the experiment with NCI-H322M lung; 87.2% in the experiment on HOP-62 NSCLC; 103% with NCI-H460 lung; 75.7% in the experiment with NCI-H522 lung; 90.4% in the experiment on A549/ATCC NSCLC. Also, the growth with 786-0 renal is 89.9%; in the experiment with COLO 205 colon, 101%.
For `COC(=O)c1cc(-c2ccc(C)cc2)n(C(=O)CSc2nc3sc(C(N)=O)c(C)c3c(=O)n2Cc2ccccc2)n1`, the growth was 103% with NCI-H226 lung; 129% in the experiment with NCI-H322M lung; 98.6% with HOP-62 NSCLC; 103% in the experiment on NCI-H460 lung; 92.5% in the experiment on HOP-92 NSCLC; 95% in the experiment with NCI-H522 lung. The growth with A549/ATCC NSCLC was 107%; in the experiment with 786-0 renal, 102%; in the experiment with COLO 205 colon, 93.5%.
As for `O=C(Nc1ccccc1O)c1ccc(NS(=O)(=O)c2cccc3cccnc23)cc1`, the growth with NCI-H226 lung is 50.3%; in the experiment with NCI-H322M lung, 48.3%; in the experiment with HOP-62 NSCLC, 38.3%; in the experiment with NCI-H460 lung, 40.2%; with NCI-H522 lung it was 37.7%; in the experiment on A549/ATCC NSCLC, 51.1%. The growth in the experiment on 786-0 renal was 71.9%; in the experiment on COLO 205 colon, 47.8%.
Regarding `Cn1c2ccccc2c2nn(Cc3ccccc3)c(=O)nc21`, the growth in the experiment with NCI-H226 lung was 86.6%; in the experiment with NCI-H322M lung, 113%; in the experiment with HOP-62 NSCLC, 94.2%; with NCI-H460 lung it was 102%; in the experiment on NCI-H522 lung it was 103%; in the experiment with A549/ATCC NSCLC it was 105%. Further, the growth with 786-0 renal was 108%; in the experiment with COLO 205 colon it was 119%.
With `CN1CCn2c(c(Sc3ccc(C(=O)NO)cc3)c3ccccc32)C1=O`, the growth with NCI-H226 lung is -8.32% (active); with NCI-H322M lung, 53%; in the experiment on HOP-62 NSCLC, 21.3%; in the experiment on NCI-H460 lung it was 20.4%; in the experiment with NCI-H522 lung it was -97.3% (active); with A549/ATCC NSCLC, 62%. Besides, the growth with 786-0 renal was 39.8%; in the experiment on COLO 205 colon, 1.64% (active).
Regarding `O=[N+]([O-])c1ccc(C=C2C(Cl)=C(Cl)C(Cl)=C2Cl)cc1`, the growth in the experiment with NCI-H226 lung is 62.7%; in the experiment with NCI-H322M lung it was 121%; in the experiment with HOP-62 NSCLC, 78.3%; with NCI-H460 lung it was 90.6%; in the experiment with NCI-H522 lung, 46.1%; in the experiment on A549/ATCC NSCLC, 92.1%. The figures for the growth with 786-0 renal and with COLO 205 colon were 19.8% and 54%, respectively.
As to `COc1cc(/C=C/c2cc(/C=C/c3ccc(O)c(OC)c3)n(-c3ccccc3)n2)ccc1O`, the growth was -8.19% (active) in the experiment on NCI-H226 lung; -3.64% (active) with NCI-H322M lung; -67.7% (active) in the experiment with HOP-62 NSCLC; 0.0675% (active) in the experiment with NCI-H460 lung; -30.2% (active) with NCI-H522 lung; 8.4% (active) in the experiment on A549/ATCC NSCLC. Moreover, the growth with 786-0 renal is -76.7% (active); with COLO 205 colon, -84.1% (active).
Take `O=c1ccc2ccccc2o1`: the growth in the experiment on NCI-H226 lung is 102%; in the experiment with NCI-H322M lung it was 115%; with HOP-62 NSCLC, 108%; in the experiment on NCI-H460 lung, 114%; with NCI-H522 lung it was 94.3%; in the experiment on A549/ATCC NSCLC it was 94%. The growth was 105% in the experiment on 786-0 renal and 114% with COLO 205 colon.
Regarding `Cc1ccc(C(=O)Nc2ccccc2N)cc1`, the growth was 74.5% with NCI-H226 lung; 71.6% with NCI-H322M lung; 92.2% with HOP-62 NSCLC; 66% in the experiment with NCI-H460 lung; 70% in the experiment with NCI-H522 lung; 90.8% with A549/ATCC NSCLC. Moreover, the growth in the experiment with 786-0 renal is 75.4%; in the experiment on COLO 205 colon, 94.6%.
As to `Cc1ccc(S(=O)(=O)N(c2ccc(Cl)cc2)c2ccc(Br)cc2C(=O)O)cc1`, the growth in the experiment on NCI-H226 lung was 97.7%; with NCI-H322M lung it was 114%; with HOP-62 NSCLC, 105%; with NCI-H460 lung, 107%; in the experiment with NCI-H522 lung, 102%; in the experiment on A549/ATCC NSCLC, 105%. Also, the growth was 114% in the experiment on 786-0 renal and 116% in the experiment on COLO 205 colon.
